Source: PubChem BioAssay
Active and inactive are the calls of the source. Unless noted, how the calls were made is not given here.

Legend:
[1] = test system: Wnt5a (protein binding on small-molecule microarray); assay: small molecules binding Wnt5a protein – biophysical, small-molecule microarray, 635/667 nm fluorescence, primary screen (AID 1142); conditions: 635 nm fluorescence, higher = more signal;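 further: fluorescence read at 667 nm with signal to noise per printed feature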
[2] = ATP-based viability of Huh7 replicon cells – cell-based, CellTiter-Glo luminescence, basal, 48 h, cytotoxicity control for HCV replication inhibitor project, primary screen (AID 1143); conditions: higher = more signal, called active from +8 up or from −8 down;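 further: Huh7 hepatoma cells carrying a hepatitis C replication reporter with no stimulus; test concentration not given here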
[3] = Pseudomonas biofilm growth suppression – PAO1 strain, BacTiter-Glo luminescence, LB-PBS, primary screen (AID 1144); conditions: P. aeruginosa PAO1 biofilm, 12 h, higher = more signal
[4] = basal CRE-LacZ reporter activity in PC12 – cell-based, unstimulated, primary screen (AID 1145); conditions: no forskolin, luminescence, 4.5 h, higher = more signal, called active from +8 up or from −8 down
[5] = forskolin-driven CRE-LacZ activity in PC12 – cell-based, CRE-LacZ reporter, forskolin-stimulated, primary screen (AID 1146); conditions: luminescence, 4.5 h, higher = more signal, called active from +8 up or from −8 down;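 further: PC12 cells with 6xCRE LacZ reporter stimulated by forskolin 10 µM; beta-galactosidase reporter signal reflecting CREB driven transcription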
[6] = biological target: Streptavidin (Streptomyces avidinii) (UniProt P22629); assay: compounds binding control protein streptavidin – biophysical, small-molecule microarray, 635/667 nm fluorescence, artefact control for SMM compound annotation, primary screen (AID 1147); conditions: higher = more signal;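 further: signal reflects streptavidin binding to arrayed compounds as a control protein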
Sequence of Streptavidin (Streptomyces avidinii) (P22629 whole entry, looked up): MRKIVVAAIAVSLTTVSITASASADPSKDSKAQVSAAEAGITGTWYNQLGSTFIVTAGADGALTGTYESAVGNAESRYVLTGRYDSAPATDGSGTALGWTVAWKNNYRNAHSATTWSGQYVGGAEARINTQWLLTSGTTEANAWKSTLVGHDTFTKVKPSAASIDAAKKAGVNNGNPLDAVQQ

[7] = probe aInhba binding on compound microarray – biochemical, small-molecule microarray, 635/667 nm fluorescence, primary screen (AID 1148); conditions: higher = more signal;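 further: score merges 667nm spot fluorescence with signal-to-noise for antibody binding to printed compounds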
Torsin-1A (Homo sapiens) [8] = biological target: Torsin-1A (Homo sapiens) (UniProt O14656); assay: TOR1A wild-type binding on microarray – cell lysate, small-molecule microarray, lysate, 635/667 nm, primary screen (AID 1149); conditions: COS7 hTOR1A-WT lysate, 635 nm fluorescence, higher = more signal
Sequence of Torsin-1A (Homo sapiens) (O14656 whole entry, looked up): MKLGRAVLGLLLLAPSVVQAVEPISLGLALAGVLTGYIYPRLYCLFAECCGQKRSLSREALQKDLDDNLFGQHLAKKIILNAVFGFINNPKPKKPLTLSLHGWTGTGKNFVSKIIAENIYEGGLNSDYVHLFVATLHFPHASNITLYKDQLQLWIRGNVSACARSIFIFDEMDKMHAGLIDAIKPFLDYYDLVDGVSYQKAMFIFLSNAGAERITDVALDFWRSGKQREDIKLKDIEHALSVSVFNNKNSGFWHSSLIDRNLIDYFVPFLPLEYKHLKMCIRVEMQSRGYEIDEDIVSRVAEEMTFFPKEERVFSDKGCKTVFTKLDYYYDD

Torsin-1A (Homo sapiens) [9] = biological target: Torsin-1A (Homo sapiens) (UniProt O14656); assay: torsin A mutant lysate binding on microarrays – cell lysate, small-molecule microarray, COS7 lysate, 635/667 nm fluorescence, primary screen (AID 1150); conditions: COS7 hTOR1A mutant lysate, 635 nm fluorescence, higher = more signal;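 further: score pools 667 nm emission and signal to noise measuring lysate protein binding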
[10] = test system: Sonic hedgehog protein (Shh); assay: Sonic hedgehog microarray binding compounds – biochemical, small-molecule microarray, 635/667 nm fluorescence, primary screen (AID 1151); conditions: 635 nm fluorescence, higher = more signal;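 further: Shh protein binding to compounds spotted on small-molecule microarray slides; score combines spot fluorescence intensity with signal-to-noise across triplicate slides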
[11] = optical density shifts of acrAB sulA E. coli – strain DRC41, OD650, 48 h, E. coli filamentation inducer project, primary screen (AID 1152); conditions: higher = more signal, called active from +8 up or from −8 down;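 further: E. coli MC1000 strain DRC41 lacking acrAB efflux pump and sulA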
[12] = probe aLefty1 binding on compound microarray – biochemical, small-molecule microarray, 635/667 nm fluorescence, primary screen (AID 1153); conditions: higher = more signal;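 further: score merges spot fluorescence with signal-to-noise ratio from the scanned slide images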
[13] = plasmodial surface anion channel blockers, osmotic lysis – cell-based, P. falciparum Indochina, OD700, 1 h, primary screen (AID 1154); conditions: P. falciparum Indochina infected RBC osmotic lysis, higher = more signal, called active from +8 up or from −8 down
[14] = plasmodial surface anion channel blockers, osmotic lysis – cell-based, P. falciparum Indochina, OD700, 2 h, primary screen (AID 1155);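 further: lysis reports solute entry through the parasite surface anion channel PSAC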; conditions: P. falciparum Indochina infected erythrocytes, higher = more signal, called active from +8 up or from −8 down
[15] = changes in parasitized red cell lysis, either direction – P. falciparum Indochina, OD700, 3 h, PSAC antagonist project, primary screen (AID 1156); conditions: P. falciparum-infected erythrocytes, osmotic lysis, higher = more signal, called active from +8 up or from −8 down
[16] = plasmodial surface anion channel blockers, osmotic lysis – cell-based, P. falciparum Indochina, OD700, 18 h, primary screen (AID 1157); conditions: P. falciparum Indochina infected erythrocytes, osmotic lysis OD700, 18 h; higher = more signal, called active from +8 up or from −8 down
[17] = S6 kinase pathway phospho-S6 level changes – cell-based, A549, cytoblot, luminescence, serum-stimulated, primary screen (AID 1158); conditions: 5 h, higher = more signal;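 further: serum-stimulated A549 lung adenocarcinoma cells; signal is phosphorylated S6 detected by cytoblot immunostaining with HRP secondary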
[18] = biological target: NADPH oxidase 2 (Homo sapiens) (UniProt P04839); assay: compounds shifting NOX2 Amplex Red fluorescence – cell-based, HEK293-NOX2, PMA-stimulated, NOX inhibitor project, primary screen (AID 1159); conditions: 45 min, higher = more signal, called active from +8 up or from −8 down; further: test concentration not given here
Sequence of NADPH oxidase 2 (Homo sapiens) (P04839 whole entry, looked up): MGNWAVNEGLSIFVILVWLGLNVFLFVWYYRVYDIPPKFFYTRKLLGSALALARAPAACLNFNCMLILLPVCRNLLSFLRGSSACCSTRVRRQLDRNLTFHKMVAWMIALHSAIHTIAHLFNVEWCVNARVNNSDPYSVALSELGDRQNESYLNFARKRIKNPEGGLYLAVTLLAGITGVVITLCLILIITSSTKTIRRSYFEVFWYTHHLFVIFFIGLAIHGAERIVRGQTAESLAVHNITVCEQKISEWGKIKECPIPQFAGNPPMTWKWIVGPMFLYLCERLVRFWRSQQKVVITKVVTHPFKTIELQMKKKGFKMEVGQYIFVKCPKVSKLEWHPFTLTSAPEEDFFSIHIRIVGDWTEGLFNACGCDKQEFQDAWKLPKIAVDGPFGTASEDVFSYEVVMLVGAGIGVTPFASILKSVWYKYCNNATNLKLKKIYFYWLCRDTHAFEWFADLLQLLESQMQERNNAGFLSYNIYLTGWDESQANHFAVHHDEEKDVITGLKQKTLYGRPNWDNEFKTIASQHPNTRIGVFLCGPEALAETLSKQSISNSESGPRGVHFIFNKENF

[19] = biological target: NADPH oxidase 4 (Homo sapiens) (UniProt Q9NPH5); assay: compounds shifting NOX4 Amplex Red fluorescence – cell-based, HEK293-NOX4, tetracycline-induced, NOX inhibitor project, primary screen (AID 1160); conditions: HEK293-NOX4, Amplex Red H2O2 fluorescence, 45 min; higher = more signal, called active from +8 up or from −8 down
Sequence of NADPH oxidase 4 (Homo sapiens) (Q9NPH5 whole entry, looked up): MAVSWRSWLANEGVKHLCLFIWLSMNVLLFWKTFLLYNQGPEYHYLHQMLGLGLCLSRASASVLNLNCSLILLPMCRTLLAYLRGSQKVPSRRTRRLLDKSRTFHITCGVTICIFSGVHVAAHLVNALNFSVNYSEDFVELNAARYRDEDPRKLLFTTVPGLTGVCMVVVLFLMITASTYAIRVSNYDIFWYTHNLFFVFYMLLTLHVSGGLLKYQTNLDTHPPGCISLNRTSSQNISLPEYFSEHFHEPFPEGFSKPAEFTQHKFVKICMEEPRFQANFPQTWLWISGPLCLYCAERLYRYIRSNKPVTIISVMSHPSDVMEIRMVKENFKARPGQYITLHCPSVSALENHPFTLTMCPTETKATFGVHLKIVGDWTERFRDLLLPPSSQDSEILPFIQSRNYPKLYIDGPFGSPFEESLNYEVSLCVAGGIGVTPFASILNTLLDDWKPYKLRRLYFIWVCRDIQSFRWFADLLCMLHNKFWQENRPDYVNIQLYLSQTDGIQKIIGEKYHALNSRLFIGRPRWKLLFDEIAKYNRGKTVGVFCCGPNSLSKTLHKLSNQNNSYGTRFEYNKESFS

[20] = biological target: NADPH oxidase 5 (Homo sapiens) (UniProt Q96PH1); assay: compounds shifting NOX5 Amplex Red fluorescence – cell-based, HEK293-NOX5, NOX inhibitor project, primary screen (AID 1161); conditions: HEK293-NOX5, ionomycin, 45 min, higher = more signal
Sequence of NADPH oxidase 5 (Homo sapiens) (Q96PH1 whole entry, looked up): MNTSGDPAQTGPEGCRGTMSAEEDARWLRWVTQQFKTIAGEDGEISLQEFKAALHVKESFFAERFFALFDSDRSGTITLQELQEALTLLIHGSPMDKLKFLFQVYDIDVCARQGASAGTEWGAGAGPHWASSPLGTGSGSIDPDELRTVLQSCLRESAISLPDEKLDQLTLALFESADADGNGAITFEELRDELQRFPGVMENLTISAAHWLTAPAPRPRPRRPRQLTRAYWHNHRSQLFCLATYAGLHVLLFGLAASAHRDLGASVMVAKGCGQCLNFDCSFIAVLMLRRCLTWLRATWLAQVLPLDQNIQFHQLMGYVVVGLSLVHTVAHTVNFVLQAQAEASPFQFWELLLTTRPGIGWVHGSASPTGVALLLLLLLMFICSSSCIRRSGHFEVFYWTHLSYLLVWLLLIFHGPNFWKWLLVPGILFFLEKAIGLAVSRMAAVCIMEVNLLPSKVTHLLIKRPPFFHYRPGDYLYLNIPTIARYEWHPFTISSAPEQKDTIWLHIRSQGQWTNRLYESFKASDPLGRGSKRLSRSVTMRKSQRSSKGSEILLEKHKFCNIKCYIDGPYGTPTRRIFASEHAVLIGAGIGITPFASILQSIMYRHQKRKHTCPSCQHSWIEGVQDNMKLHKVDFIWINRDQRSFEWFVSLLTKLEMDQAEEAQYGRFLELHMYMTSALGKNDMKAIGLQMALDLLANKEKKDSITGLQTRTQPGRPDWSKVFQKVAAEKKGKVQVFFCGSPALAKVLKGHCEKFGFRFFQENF

Structure (SMILES) | composite z-score [1] | z-score [2] | z-score [3] | z-score [4] | z-score [5] | composite z-score [6] | composite z-score [7] | composite z-score (Torsin-1A (Homo sapiens) [8]) | composite z-score (Torsin-1A (Homo sapiens) [9]) | composite z-score [10] | z-score [11] | composite z-score [12] | z-score [13] | z-score [14] | z-score [15] | z-score [16] | z-score [17] | z-score [18] | z-score [19] | z-score [20]
COC(=O)c1nc2oc1CC[C@@H](CO)NC(=O)N(C)Cc1cn(nn1)C[C@H](Cc1ccccc1)NC2=O | -0.0811 | -0.0962 (inactive) | 0.0307 (inactive) | 4.65 (inactive) | 0.338 (inactive) | -0.357 | -0.016 | -0.685 | -1.25 | 0.337 | 2.75 (inactive) | -0.145 | 1.53 (inactive) | 0.394 (inactive) | 0.864 (inactive) | 0.0148 (inactive) | 0.225 | -0.454 (inactive) | 0.917 (inactive) | 0.398
COCCn1c(C(=O)N(C)C)cc2c1C[C@H]1CN(C(=O)c3ccccc3)[C@@](Cc3ccc(F)cc3)(C(=O)OC)[C@@H]21 | 0.304 | -0.394 (inactive) | -0.191 (inactive) | -0.947 (inactive) | -0.578 (inactive) | 0.45 | -0.12 | 0.249 | 0.0952 | -0.0212 | 0.118 (inactive) | 0.211 | 0.666 (inactive) | -0.34 (inactive) | -0.0451 (inactive) | 0.397 (inactive) | -0.17 | 0.395 (inactive) | 0.211 (inactive) | -1.69
[N-]=[N+]=Nc1ccccc1C[C@]1(C(=O)N2CCCCC2)N=C(c2ccc(OCCCO)cc2)O[C@H]1c1ccccc1N=[N+]=[N-] | 0.316 | -3.99 (inactive) | -0.546 (inactive) | 0.722 (inactive) | -1.69 (inactive) | 1.04 | 0.622 | 0.656 | 0.951 | 0.364 | -0.866 (inactive) | 0.568 | 30.1 (active) | 28.3 (active) | 2.73 (inactive) | 7.18 (inactive) | -0.359 | -2.39 (inactive) | 0.341 (inactive) | -1.08
O=C(NCC(F)(F)F)[C@@H]1c2ccccc2C(=O)N(Cc2ccccc2)[C@H]1c1ccc(CO)cc1 | -0.18 | -0.223 (inactive) | -0.0791 (inactive) | -0.269 (inactive) | -0.461 (inactive) | -0.27 | -0.214 | 0.111 | 0.0036 | -0.911 | 0.467 (inactive) | -0.147 | 0.878 (inactive) | -0.453 (inactive) | 0.239 (inactive) | -0.406 (inactive) | -0.325 | -0.489 (inactive) | 0.597 (inactive) | -0.601
C=C(C(=O)CC[C@@H](OC(=O)c1cccnc1)c1ccc(CO)o1)C(C)C | 0.27 | 0.184 (inactive) | 0.228 (inactive) | 0.48 (inactive) | -0.135 (inactive) | 0.156 | 0.209 | 0.787 | 0.584 | 1.75 | -0.766 (inactive) | 0.329 | 1.42 (inactive) | 0.0559 (inactive) | 0.375 (inactive) | 0.209 (inactive) | -0.211 | 1.22 (inactive) | -0.133 (inactive) | 0.337
C=CCOC(=O)[C@H]1[C@@H]2C(=O)O[C@@H](c3ccccc3)[C@@H](c3ccccc3)N2[C@@H](c2ccc(OCCOC(=O)[C@@H]3C[C@@H]4C(=O)NCC(=O)N4[C@@H]3c3ccc(O)cc3)cc2)[C@]12C(=O)Nc1ccc(I)cc12 | 1.07 | 0.586 (inactive) | 0.183 (inactive) | 0.0003 (inactive) | -0.53 (inactive) | 0.205 | -0.125 | 1.02 | 1.18 | 2.04 | -0.481 (inactive) | 0.0545 | 1.63 (inactive) | 1.39 (inactive) | 1.49 (inactive) | 0.816 (inactive) | 0.361 | 1.57 (inactive) | 1.28 (inactive) | 1.61
COc1ccc(C(=O)Nc2cccc(CN3C(=O)[C@@]4(O[C@@H](CCn5cc([C@H](O)c6ccccc6)nn5)[C@H]([Si](C)(C)c5ccc(OC)cc5)[C@H]4C)c4ccccc43)c2)cc1 | 0.417 | -6.59 (inactive) | -0.301 (inactive) | 0.833 (inactive) | 0.834 (inactive) | 0.0185 | 0.0714 | -0.12 | 0.377 | 1.89 | -0.677 (inactive) | 0.379 | 4.91 (inactive) | 0.715 (inactive) | 0.618 (inactive) | 1.04 (inactive) | 0.858 | -0.492 (inactive) | 0.663 (inactive) | 2.23
COCCOC(=O)N1C(=O)[C@@]2(c3cc(C#Cc4ccc(OC)cc4)ccc31)[C@H](c1ccc(OCCO)cc1)N1[C@H](c3ccccc3)[C@H](c3ccccc3)OC(=O)[C@H]1[C@@H]2C(=O)N1CCc2cc(OC)c(OC)cc2C1 | 0.377 | -2.85 (inactive) | -1.61 (inactive) | -1.15 (inactive) | -1.33 (inactive) | 0.482 | -0.0736 | 0.37 | 0.454 | 1.85 | 2.55 (inactive) | 0.212 | 4.14 (inactive) | 1.8 (inactive) | -0.867 (inactive) | 0.608 (inactive) | 1.02 | 0.576 (inactive) | 0.459 (inactive) | 1.27
